# Measured values from PubChem BioAssay (NCI).
# Compounds without any hit were thinned out: in the full panel of roughly 83,000, 20% have a hit.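 Step 1: grow cells in 96-well plates. Step 2: add test compound at a single concentration. Step 3: incubate 48 h. Step 4: record percent growth.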 Values without a mark were called inactive. The source made the active and inactive calls. The calls were made as follows: active = growth percent below 10; inactive = the rest.
# Experiments:
# Assay in all cases: NCI-60 one-dose screen, 48 h (100 = growth as untreated, 0 = no growth, -100 = all killed)
# Settings in all cases: 10 µM unless noted
# T-47D breast = tested on: T-47D breast
# BT-549 breast = tested on: BT-549 breast
# MDA-MB-435 melanoma = tested on: MDA-MB-435 melanoma
# SW-620 colon = tested on: SW-620 colon
# MCF7 breast = tested on: MCF7 breast
# HCT-116 colon = tested on: HCT-116 colon
# KM12 colon = tested on: KM12 colon
# HCC-2998 colon = tested on: HCC-2998 colon
Structure (SMILES),growth (T-47D breast),growth (BT-549 breast),growth (MDA-MB-435 melanoma),growth (SW-620 colon),growth (MCF7 breast),growth (HCT-116 colon),growth (KM12 colon),growth (HCC-2998 colon) [%]
NC(N)=NS(=O)(=O)c1ccc(N=NC2C(=O)NN(c3ccccc3)C2=O)cc1 (centres undefined),95.8%,107%,101%,100%,93.2%,97.3%,103%,
COc1cc(C2=NN(C(C)=O)C(c3ccc(N4CCOCC4)cc3)C2)cc(OC)c1OC (centres undefined),97.1%,92.2%,,105%,96.3%,95.7%,106%,107
CC1OC(O[C@@H]2[C@H](O)C(CO)OC(O[C@H]3COC(O[C@H]4CC[C@]5(C)[C@H]6CC[C@]78OC[C@@]9(CCC(C)(C)C[C@H]97)[C@H](O)C[C@@]8(C)[C@]6(C)CC[C@H]5C4(C)C)[C@@H](OC4OC(CO)[C@@H](O)[C@@H](O)[C@@H]4O)[C@@H]3O)[C@H]2OC2OC[C@@H](O)[C@@H](O)[C@@H]2O)[C@@H](O)[C@@H](O)[C@H]1O (some centres undefined),-54.6% (active),-69.2% (active),-82.8% (active),-75.9% (active),-55.9% (active),-80.1% (active),-51.9% (active),
C=C(C)C(=O)O[C@H]1C[C@@]2(C)OC(=CC2=O)/C(CO)=C\[C@H]2OC(=O)C(=C)[C@H]12,-5.88% (active),-7.7% (active),-71% (active),-61.3% (active),-7.53% (active),-53.7% (active),-8.61% (active),
COc1ccccc1/C=C/C(=O)c1nnn(-c2ccc(C(=O)O)cc2)c1C,87.9%,96.4%,87.8%,102%,54.2%,68%,93.8%,
CCN1CCN(c2cc(C(=O)Nc3nc4ccc(Oc5ccnc(C(=O)NC)c5)cc4s3)cc(C(F)(F)F)c2)CC1,72%,149%,68.6%,77.5%,51.9%,57.9%,56.9%,
COc1ccc(S(=O)(=O)NCCCNc2nccc(-n3cnc4ccccc43)n2)cc1,66.3%,92.9%,98.7%,104%,85.1%,89.9%,84.1%,
O=C1[C@@H]2Cc3c([nH]c4ccccc34)[C@H](c3c(Cl)cccc3Cl)N2C(=O)CN1C1CCN(Cc2ccccc2)CC1,76.8%,29.4%,-61.8% (active),10.6%,1.17% (active),-32.8% (active),30.2%,
CC(C)Sc1nc(NC2CC2)c(C#N)c(-c2ccccc2)n1,83.5%,105%,88.1%,82.6%,73.7%,53.2%,97.5%,
Oc1ccc(CSc2nnc(-c3cnccn3)n2-c2ccccc2)c2cccnc12,7.38% (active),41.8%,23.4%,23.8%,2.85% (active),19.3%,18.9%,
COC(=O)[C@@]1(C)CC[C@]2(C)CC[C@]3(C)C(=CC(=O)[C@@H]4[C@@]5(C)Cc6c(n(CC#CCN7CCN(C)CC7)c7ccccc67)C(C)(C)[C@@H]5CC[C@]43C)[C@@H]2C1,84.8%,90.5%,40.3%,-63.4% (active),-32.4% (active),-28.7% (active),52.8%,
Cc1ccc(NC(=O)c2cccc(CN3CCN(C)CC3)c2)cc1Oc1ccc(-c2[nH]nc3ncnc(N)c23)cc1,82.6%,95.8%,56.3%,48.6%,41.4%,57.4%,37.4%,
C=C(C)C(=O)O[C@H]1C[C@@]2(C)OC(=CC2=O)[C@H](C)[C@H](O)[C@H]2OC(=O)C(=C)[C@@H]21,22.2%,68.9%,76.3%,17.3%,22.1%,33.4%,84.1%,
CN1CCN(c2ccc(C(=O)Nc3cccc(-c4cn(-c5ccc(S(N)(=O)=O)cc5)nn4)c3)cc2C(F)(F)F)CC1,74.8%,73.5%,77.7%,50.4%,70.8%,71.4%,59.1%,
CC(C)(C)CC(C)(C)n1nnnc1C(Nc1ccccc1)c1cc2cccc3ccc4cccc1c4c32 (centres undefined),55.7%,130%,83.6%,82.3%,61.6%,45.1%,86.7%,
Cc1ccccc1NC1CC(=O)N(c2ccc(Cl)cc2Cl)C1=O (centres undefined),105%,123%,101%,96.2%,94%,108%,105%,

Structure (SMILES),growth (T-47D breast),growth (BT-549 breast),growth (MDA-MB-435 melanoma),growth (SW-620 colon),growth (MCF7 breast),growth (HCT-116 colon),growth (KM12 colon),growth (HCC-2998 colon) [%]
O=C(NCCCNc1cc(-c2cn(-c3ccccc3)nc2-c2cccc(O)c2)ccn1)Nc1cc(C(F)(F)F)cc(C(F)(F)F)c1,77.5%,84.9%,75.3%,94.2%,59.1%,51.2%,58.1%,
CN(C)c1ncc(/C=C2\SC(=S)N(Cc3ccccc3Cl)C2=O)s1,96.9%,102%,103%,82.6%,92.1%,40.5%,97.5%,
C=CCn1c(SCC(=O)Nc2cccc(C(=O)/C=C/c3ccc(C)cc3)c2)nc2ccccc2c1=O,67.3%,122%,68.6%,67.5%,26.5%,13.7%,74.5%,
CN1CCN(c2ccc3c(C(N)=O)c(NC(=O)c4ccc(C(C)(C)C)cc4)sc3c2)CC1,92.3%,89.9%,95.1%,43.6%,39.7%,37.6%,81.7%,
C=C1C(=O)O[C@@H]2C[C@@H](C)CCC(=O)[C@](C)(OC(C)=O)C[C@H](OC(=O)/C(C)=C\C)[C@@H]12,39%,80.3%,65.9%,45.7%,35.1%,25.3%,91.6%,
NS(=O)(=O)c1ccc(-n2cc(CC=O)nn2)cc1,102%,111%,102%,109%,93.6%,108%,112%,
Cc1ccc(Nc2ncnc3c2c(C)nn3-c2ccc([N+](=O)[O-])cc2)cc1,78.8%,92.5%,95.7%,65.5%,83%,58.9%,81.2%,
C=C1C(=O)O[C@@H]2C[C@@H](C)[C@H](OC)CC(=O)[C@](C)(OC(C)=O)C[C@H](OC(=O)/C(C)=C\C)[C@@H]12,46.9%,83.7%,82.8%,15.6%,56.5%,5.78% (active),93.7%,
Cc1nn(-c2ccccc2)c2nc(CCl)[nH]c(=O)c12,66%,100%,97.9%,85.1%,16.4%,24.9%,53.3%,
C#C[C@]1(O)CC[C@H]2[C@@H]3CC=C4c5sc(Nc6nc(C)cc(OC)n6)nc5CC[C@]4(C)[C@H]3CC[C@@]21C,59%,48%,34.7%,23.6%,8.47% (active),42.7%,46.1%,
COc1ccc(/C=N\NC(=O)c2ccc3nc(-c4ccc(Br)cc4)[nH]c3c2)cc1,55.8%,65.8%,35.5%,23.5%,15.8%,12.5%,25.9%,
C=C1C(=O)O[C@@H]2C[C@@H](C)/C=C\C(=O)[C@](C)(OC(C)=O)C[C@H](OC(=O)/C(C)=C\C)[C@@H]12,-72.8% (active),-9.56% (active),-53.4% (active),-29.5% (active),11.2%,-70.3% (active),11.9%,
COc1ccc2c(C3=C(c4cn(C)c5ccccc45)C(=O)NC3=O)coc2c1,44%,82.6%,6.58% (active),39%,24.3%,15.8%,32.1%,
CC(=O)NC(C)(C)C(=O)N1CCC[C@H]1C(=O)NC(C)(C)C(=O)N[C@@H](C)C(=O)NC(C)(C)C(=O)NC(C)(C)C(=O)N[C@@H](CCC(N)=O)C(=O)NC(C)(C)C(=O)N[C@H](C(=O)NC(C)(C)C(=O)NCC(=O)N[C@@H](CC(C)C)C(=O)NC(C)(C)C(=O)N1CCC[C@H]1C(=O)N[C@H](C(=O)NC(C)(C)C(=O)NC(C)(C)C(=O)N[C@@H](CCC(N)=O)C(=O)N[C@@H](CCC(N)=O)C(=O)N[C@H](CO)Cc1ccccc1)C(C)C)C(C)C,10% [4.25 µM],-56.1% [4.25 µM] (active),17% [4.25 µM],45.5% [4.25 µM],12.4% [4.25 µM],24.1% [4.25 µM],35.7% [4.25 µM],
CCOC(=O)/C(F)=C/C1CC1CCc1cccc(C(F)(F)F)c1 (centres undefined),108%,113%,103%,102%,95%,110%,99.1%,
C=C1C(=O)O[C@@H]2/C=C(/C)C3=CC(=O)[C@@](C)(C[C@H](OC(=O)/C(C)=C\C)[C@@H]12)O3,-17.4% (active),27.9%,-59% (active),-28.7% (active),13.2%,-53.3% (active),28.2%,
